Measurements from PubChem BioAssay (NCI).
This is part of a sample that, as a whole, favours compounds with a hit. Of some 83,000 tested, about 20% had one in any assay.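 Values shown are percent growth following 48 h exposure of cells in 96-well plates to a single concentration of compound; below 10 was considered active.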 Values without a mark were called inactive. Active and inactive are the calls of the source.

tested on: SK-MEL-28 melanoma; experiment: NCI-60 one-dose screen, 48 h (100 = growth as untreated, 0 = no growth, -100 = all killed); conditions: 10 µM unless noted

Structure (SMILES)	growth
O=C(CCN1CCCC1)Nc1ccc2c(NCCCCc3ccccc3)c3ccccc3nc2c1	-63.4% (active)
CSc1nc2sc3cccc(Cl)c3n2c(=N)c1C#N	115%
C#CCNC(=O)c1cccc2c1cc(C)n2-c1nc2c(c(NCc3ccccc3)n1)CCCC2	-6.03% (active)
Cc1ccc(S(=O)(=O)NNC(=O)/C(=C\c2ccc(Cl)cc2)c2nc3ccccc3s2)cc1	101%
O=[N+]([O-])CC(c1ccccc1)c1c[nH]c2ccccc12 (centres undefined)	59.9%
Nc1nc(Nc2ccccc2SSc2ccccc2Nc2nc(N)nc(-c3ccc(C(F)(F)F)cc3)n2)nc(-c2ccc(C(F)(F)F)cc2)n1	95.6%
CCCCCC(=O)Oc1ccc(/C(=C(\C)c2ccccc2)c2ccc(OCCN3CCCCC3)cc2)cc1	71.4%
C/C(=N\Nc1cc(C)nc2ccc(Br)cc12)c1ccc([N+](=O)[O-])cc1	99.2%
COc1cccc(-c2ccc3c(c2)NC(=O)/C3=C\c2ccc[nH]2)c1	70.7%
CCC(=O)Oc1ccc(/C(=C(\C)c2ccccc2)c2ccc(OCCN3CCCCC3)cc2)cc1	71.2%
COc1cc(CC(=O)c2ccc(O)c(OC)c2)ccc1O	97.2%
Brc1ccc2[nH]cc(-c3cncn3CCc3ccccc3)c2c1	69.6%
CCNC(=O)Oc1ccc(/C(=C(\C)c2ccccc2)c2ccc(OCCCN(C)C)cc2)cc1	58%
O=C(/C=C/c1ccc(F)cc1)c1ccc(NC(=O)N2CCN(c3cc4c(cc3F)c(=O)c(C(=O)O)cn4C3CC3)CC2)cc1	90.6%
